# According to PubChem BioAssay AID709 (SRMLSC, 2007):
# Among all 65,000 compounds or so, about 3,600 (5.5%) were called active. This is one part of a sample in which actives are shown more often than they occur. A number with no mark means an inactive call.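 The calls were made as follows: active = at 10 µM, mean starting fluorescence two-fold or more over control wells; inactive = the rest.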
# Test: intrinsic fluorescence of library compounds, ex339/em460 – biochemical, MLSMR library, data from DPM-DC assay, artefact control, profiling panel (AID 709);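 also: signal is the first read of a kinetic run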
# Settings: compound autofluorescence, ex339/em460 nm, NADH buffer; at 10 µM; stronger effect = higher value; 1 = no-compound wells, NADH background
row,Compound,fluorescence fold increase
1,O=C(Oc1cccnc1)c1cc2ccccc2oc1=O,1.24
2,COc1ccc(CN2CC(C(=O)NCCN3CCN(c4ccccc4F)CC3)CC2=O)cc1 (stereo unspecified),1.08
3,COC(=O)C1C(=O)CC(C)(O)C(C(=O)OC)C1c1ccc2c(c1)OCO2 (stereo unspecified),1.09
4,CCOc1cc(NC(=O)c2ccco2)c(OCC)cc1NC(=O)COc1ccccc1,3.91 (active)
5,Cc1nc(NCc2ccccc2)c(C(N)=O)c2c1COC(C)(C)C2,1.89
6,O=c1c2cc3c(=O)n(CC4CCCO4)c(=O)c3cc2c(=O)n1CC1CCCO1 (stereo unspecified),1.07
7,CN1CCCc2cc(C#N)c(=O)[nH]c21,2.4 (active)
8,COCCn1nnnc1C(c1cc2ccc(OC)cc2[nH]c1=O)N1CCc2ccccc2C1 (stereo unspecified),1.12
9,Nc1cc(=O)nc(SCc2ccccc2)n1Cc1ccco1,1.05
10,C=CCNc1nnc(SCC(=O)N2CCCCC2)c2ccccc12,2.26 (active)
11,CCSc1nc(C)nc2c1oc1ccccc12,1.02
12,COc1ccc(-c2nc(-c3ccccc3)no2)c(OC)c1,1.12
13,CCN(CC)c1ccc2oc(=O)c(C)nc2c1,0.59
14,COc1ccccc1N1CCN(C(=O)Cn2nnc(-c3cccs3)n2)CC1,1.07
15,COC(=O)c1c(NC(=O)CSc2nncs2)sc2c1CCCCC2,1.1
16,CCOC(=O)c1[nH]c2ccc(OC)cc2c1NC(=O)N1CCOCC1,3.83 (active)
17,CN(C)Cc1c(O)ccc2occ(C(O)c3ccccc3)c12 (stereo unspecified),1.03
18,O=P(c1ccc2c(c1)OCCO2)(N1CCOCC1)N1CCOCC1,1.13
19,O=C(NC1CCCC1)c1ccc(Br)s1,1.08
20,CC(C)C(c1nnnn1C1CCCC1)N1CCN(c2ccccc2F)CC1 (stereo unspecified),1.02
21,CC(=O)Nc1ccc(-c2cn3cccnc3n2)cc1,5.32 (active)
22,C=CCn1c(C)cc(C(=O)CN2C(=O)c3ccccc3C2=O)c1C,1.04

row,Compound,fluorescence fold increase
1,Cc1cccc(NC(=O)CN2CCCN(S(=O)(=O)c3ccc(Br)s3)CC2)c1,1.1
2,CSc1nc(C)nc2c1c(=O)n(C)c(=O)n2C,1.11
3,CCCCN(CCCC)C(=O)CCS(=O)(=O)c1ccc2c(c1)n(C)c(=O)c(=O)n2C,1.23
4,CCc1nc(N2CCN(c3nc(C)cc(C)n3)CC2)c2oc3ccccc3c2n1,2.49 (active)
5,CCOC(=O)c1c(C(C#N)C#N)cc(C)nc1C,0.98
6,Cc1ccc(C(=O)Nc2nnc(-c3cccs3)s2)cc1C,3.04 (active)
7,CCN(CC(=O)NCc1cccs1)c1nnnn1-c1ccccc1,1.04
8,CCOc1ccc2[nH]c(=O)c(CN(CCCO)C(C)=O)cc2c1,3.27 (active)
9,O=C(NCc1ccco1)C1CCCN(S(=O)(=O)c2cnc[nH]2)C1 (stereo unspecified),1.08
10,Fc1ccccc1CCNc1nnnn1-c1ccccc1,1.11
11,CC(C)C(NC(=O)c1cccc(S(=O)(=O)N2CCOCC2)c1)C(=O)NCCc1ccccn1 (stereo unspecified),1.06
12,COCCNC(=S)c1ccc(OC)cc1,1.02
13,N#Cc1nc(-c2ccc(OCc3ccccc3)cc2)oc1NCCCN1CCOCC1,3.88 (active)
14,CCCc1nc2ccccc2c(C(=O)OCc2nnc(-c3cc(OC)c(OC)c(OC)c3)o2)c1CC,1.12
15,CCOC(=O)c1cnc2sccn2c1=O,3.33 (active)
16,CC(=O)Nn1cc2c(=O)n(C)c(=O)n(C)c2c1,1.03
17,COc1cc(CO)c(C2(CO)CCCC2)cc1OC,1.08
18,Cc1cc(C)c(C#N)c(SCc2ccc3c(c2)OCO3)n1,1.09
19,Cc1nnc(SCC(=O)NCc2ccccc2)s1,1.06
20,C=CCc1cccc2cc(C(=O)N3CCN(C(=O)OCC)CC3)c(=O)oc12,1.17
21,CC1(C)CC(=O)C=C(NCCCN2CCCC2=O)C1,1.11
22,CSc1nc(N)c(C#N)c(-c2ccccc2Cl)c1C#N,1.19

row,Compound,fluorescence fold increase
1,CCCCc1cc(=O)oc2cc(C)cc(OCc3nn[nH]n3)c12,3.84 (active)
2,Cn1c2ccccc2c2c(C(=O)N3CCN(c4ccc(F)cc4)CC3)cn(C3CCCC3)c(=O)c21,1.57
3,Cc1ccc(C(=O)NCC2CCCO2)o1 (stereo unspecified),1.14
4,COc1ccc2nc(N3CCCC(O)C3)c(C#N)cc2c1 (stereo unspecified),2.58 (active)
5,CCOc1ccc(C(CC(=O)O)NC(=O)COc2ccccc2)cc1 (stereo unspecified),1.07
6,C=C(Br)Cn1c(CCCC)nc2ccccc21,1.05
7,Cn1c(=O)c2cn(-c3cccc4ccccc34)cc2n(C)c1=O,1.28
8,CC(=O)c1cc(C#N)c(SCC(=O)C(C)(C)C)nc1C,1.08
9,CCOc1ccc(N(CC(=O)OC)S(=O)(=O)c2c(C)noc2C)cc1,1.1
10,Cc1nonc1NC(=O)c1ccccc1Br,1.01
11,CC(C)NS(=O)(=O)c1ccc(NC(=O)c2cccnc2)cc1,1.03
12,CCOc1ccc(Nc2oc(Cc3ccccc3)nc2C#N)cc1,1.13
13,COc1ccc(-n2nnc3c(=O)n(CC(=O)N4CCC(Cc5ccccc5)CC4)cnc32)cc1,1.08
14,CCOc1cc2[nH]c(=S)n(CCCN3CCCC3=O)c(=O)c2cc1OCC,1.07
15,Cc1c(C(=O)Nc2ccccc2Cl)oc2ccc(S(=O)(=O)N3CCC4(CC3)OCCO4)cc12,3.37 (active)
16,CC(=O)Oc1cc2c(C(=O)NCCN3CCOCC3)c(C)oc2c2ccccc12,1.19
17,CCOC(=O)c1cc2cc(-c3c(C(=O)OCC)oc4cc(O)cc(O)c4c3=O)ccc2o1,1.11
18,CCc1ccc(NC(=O)CSc2nnc(-c3cnccn3)n2Cc2ccco2)cc1,1.06
19,CCOC(=O)c1cc2n(c1N)-c1ccccc1C2=O,1.16
20,O=C(Nc1ccc(-c2nnc(-c3ccccc3)o2)cc1)c1ccc(Br)o1,1.45
21,NC(=O)CSC1=Nc2ccccc2C2=NC(CCC(=O)NCc3ccc(F)cc3)C(=O)N12 (stereo unspecified),3.51 (active)
22,Cc1ccccc1N1C(=O)C2ON(c3ccccc3)C(c3ccncc3)C2C1=O (stereo unspecified),1.04
